Common to all, as to test: log2 ratio of Biotin-Ahx-Ub-VS probe labelling (fragment/DMSO); higher = less target engagement (more negative = stronger competition), active = hit call of the paper (q ≤ 0.05, log2 ratio ≤ -1)
Details in all cases: compound concentration: 200 uM; treatment time: 3 h

In test [1] the target is T1, USP19 (UniProt O94966).
T1 sequence (whole entry): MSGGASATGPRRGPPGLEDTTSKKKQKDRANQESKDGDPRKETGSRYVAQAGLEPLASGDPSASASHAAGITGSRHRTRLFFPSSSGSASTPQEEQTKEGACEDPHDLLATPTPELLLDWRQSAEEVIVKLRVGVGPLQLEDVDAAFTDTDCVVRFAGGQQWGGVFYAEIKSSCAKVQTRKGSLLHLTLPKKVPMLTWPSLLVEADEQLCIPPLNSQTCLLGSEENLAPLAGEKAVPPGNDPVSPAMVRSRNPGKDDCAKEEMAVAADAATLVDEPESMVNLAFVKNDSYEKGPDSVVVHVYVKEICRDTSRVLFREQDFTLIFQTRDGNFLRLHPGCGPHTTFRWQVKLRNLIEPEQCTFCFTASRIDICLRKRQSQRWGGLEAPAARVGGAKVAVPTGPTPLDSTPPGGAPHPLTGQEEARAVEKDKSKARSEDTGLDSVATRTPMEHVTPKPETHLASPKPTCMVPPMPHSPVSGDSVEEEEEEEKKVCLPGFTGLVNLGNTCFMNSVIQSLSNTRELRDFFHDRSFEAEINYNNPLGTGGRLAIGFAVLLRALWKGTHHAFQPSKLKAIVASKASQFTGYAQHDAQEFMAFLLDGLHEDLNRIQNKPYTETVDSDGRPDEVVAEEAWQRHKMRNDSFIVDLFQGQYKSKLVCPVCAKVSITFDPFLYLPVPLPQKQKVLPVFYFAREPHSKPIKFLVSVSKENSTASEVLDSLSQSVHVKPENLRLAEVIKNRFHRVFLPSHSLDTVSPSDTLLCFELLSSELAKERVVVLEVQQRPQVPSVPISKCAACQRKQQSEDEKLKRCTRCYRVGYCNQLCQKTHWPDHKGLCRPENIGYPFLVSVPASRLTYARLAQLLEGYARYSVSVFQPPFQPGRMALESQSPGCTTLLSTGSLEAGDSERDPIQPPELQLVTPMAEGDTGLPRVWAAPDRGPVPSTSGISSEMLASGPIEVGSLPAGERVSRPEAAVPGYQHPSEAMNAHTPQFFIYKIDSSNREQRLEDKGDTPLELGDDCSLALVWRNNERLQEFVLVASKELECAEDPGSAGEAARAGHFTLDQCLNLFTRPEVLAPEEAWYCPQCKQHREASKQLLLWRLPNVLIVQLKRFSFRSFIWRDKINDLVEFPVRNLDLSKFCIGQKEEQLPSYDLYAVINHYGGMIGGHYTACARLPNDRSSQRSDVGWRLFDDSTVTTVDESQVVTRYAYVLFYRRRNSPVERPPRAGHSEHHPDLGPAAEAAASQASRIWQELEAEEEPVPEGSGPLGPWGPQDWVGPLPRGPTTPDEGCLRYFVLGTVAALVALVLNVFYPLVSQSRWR
An outline of the steps: (§1)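 Triplicate samples of HEK293T lysate, 495 µg each, received fragment at 200 µM or vehicle for 3 h, followed by Biotin-Ahx-Ub-VS (0.5 µM final) for 1 h. After NeutrAvidin enrichment of labelled DUBs and LysC/trypsin digestion, peptides were run by diaPASEF LC-MS/MS. The values are average log2 fragment/vehicle ratios from global-median-normalised Spectronaut label-free quantities, tested by unpaired t-test on proteins having ≥2 unique peptides.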

The target of test [2] is T2, USP22 (UniProt Q9UPT9).
T2 sequence (whole entry): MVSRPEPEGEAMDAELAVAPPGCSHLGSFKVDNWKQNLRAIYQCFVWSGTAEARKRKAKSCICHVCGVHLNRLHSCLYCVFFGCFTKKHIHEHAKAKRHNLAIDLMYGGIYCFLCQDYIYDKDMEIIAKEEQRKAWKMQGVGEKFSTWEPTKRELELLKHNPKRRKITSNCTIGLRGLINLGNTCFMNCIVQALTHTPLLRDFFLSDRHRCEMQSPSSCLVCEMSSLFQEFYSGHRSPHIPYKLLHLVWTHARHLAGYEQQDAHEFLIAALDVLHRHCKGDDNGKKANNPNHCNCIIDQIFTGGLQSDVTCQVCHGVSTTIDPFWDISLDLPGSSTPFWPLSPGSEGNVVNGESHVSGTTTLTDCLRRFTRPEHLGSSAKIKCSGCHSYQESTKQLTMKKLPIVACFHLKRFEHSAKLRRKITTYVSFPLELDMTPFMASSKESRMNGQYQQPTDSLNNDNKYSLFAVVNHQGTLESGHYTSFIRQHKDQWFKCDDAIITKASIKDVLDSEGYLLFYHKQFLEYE
An outline of the steps: as §1

For test [3], the target named is USP24 (UniProt Q9UPU5). Put shortly: as §1
Test [4] concerns the target T3, USP25 (UniProt Q9UHP3).
T3 sequence (whole entry): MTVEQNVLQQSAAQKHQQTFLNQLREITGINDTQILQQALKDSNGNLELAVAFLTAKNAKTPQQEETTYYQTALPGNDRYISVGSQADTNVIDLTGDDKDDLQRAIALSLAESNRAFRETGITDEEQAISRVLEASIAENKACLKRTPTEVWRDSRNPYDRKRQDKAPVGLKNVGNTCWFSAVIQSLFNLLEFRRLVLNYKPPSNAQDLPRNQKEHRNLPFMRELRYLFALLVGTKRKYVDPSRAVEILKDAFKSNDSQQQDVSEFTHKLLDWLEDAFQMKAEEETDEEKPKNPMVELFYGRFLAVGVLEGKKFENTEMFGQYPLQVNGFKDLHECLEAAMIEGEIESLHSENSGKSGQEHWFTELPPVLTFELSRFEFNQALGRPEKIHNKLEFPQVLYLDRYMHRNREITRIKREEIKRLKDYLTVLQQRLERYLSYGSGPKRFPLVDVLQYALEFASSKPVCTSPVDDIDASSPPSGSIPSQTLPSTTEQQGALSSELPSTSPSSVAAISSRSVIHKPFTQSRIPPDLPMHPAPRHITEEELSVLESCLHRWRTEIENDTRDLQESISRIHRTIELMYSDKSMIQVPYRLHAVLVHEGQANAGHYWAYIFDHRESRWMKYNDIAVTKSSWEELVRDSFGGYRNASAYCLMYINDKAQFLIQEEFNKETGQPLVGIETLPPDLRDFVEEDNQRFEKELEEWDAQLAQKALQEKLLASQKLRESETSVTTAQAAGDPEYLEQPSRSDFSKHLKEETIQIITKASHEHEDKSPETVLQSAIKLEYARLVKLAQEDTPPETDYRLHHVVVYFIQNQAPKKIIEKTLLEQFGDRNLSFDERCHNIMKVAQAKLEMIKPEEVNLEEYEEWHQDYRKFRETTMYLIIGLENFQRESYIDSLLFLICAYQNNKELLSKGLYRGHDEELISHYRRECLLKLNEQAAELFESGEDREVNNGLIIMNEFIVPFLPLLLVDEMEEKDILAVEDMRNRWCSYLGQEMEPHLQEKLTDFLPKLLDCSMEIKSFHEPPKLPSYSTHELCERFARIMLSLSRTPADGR
An outline of the steps: as §1

Test [5] addresses T4, USP28 (UniProt Q96RU2).
T4 sequence (whole entry): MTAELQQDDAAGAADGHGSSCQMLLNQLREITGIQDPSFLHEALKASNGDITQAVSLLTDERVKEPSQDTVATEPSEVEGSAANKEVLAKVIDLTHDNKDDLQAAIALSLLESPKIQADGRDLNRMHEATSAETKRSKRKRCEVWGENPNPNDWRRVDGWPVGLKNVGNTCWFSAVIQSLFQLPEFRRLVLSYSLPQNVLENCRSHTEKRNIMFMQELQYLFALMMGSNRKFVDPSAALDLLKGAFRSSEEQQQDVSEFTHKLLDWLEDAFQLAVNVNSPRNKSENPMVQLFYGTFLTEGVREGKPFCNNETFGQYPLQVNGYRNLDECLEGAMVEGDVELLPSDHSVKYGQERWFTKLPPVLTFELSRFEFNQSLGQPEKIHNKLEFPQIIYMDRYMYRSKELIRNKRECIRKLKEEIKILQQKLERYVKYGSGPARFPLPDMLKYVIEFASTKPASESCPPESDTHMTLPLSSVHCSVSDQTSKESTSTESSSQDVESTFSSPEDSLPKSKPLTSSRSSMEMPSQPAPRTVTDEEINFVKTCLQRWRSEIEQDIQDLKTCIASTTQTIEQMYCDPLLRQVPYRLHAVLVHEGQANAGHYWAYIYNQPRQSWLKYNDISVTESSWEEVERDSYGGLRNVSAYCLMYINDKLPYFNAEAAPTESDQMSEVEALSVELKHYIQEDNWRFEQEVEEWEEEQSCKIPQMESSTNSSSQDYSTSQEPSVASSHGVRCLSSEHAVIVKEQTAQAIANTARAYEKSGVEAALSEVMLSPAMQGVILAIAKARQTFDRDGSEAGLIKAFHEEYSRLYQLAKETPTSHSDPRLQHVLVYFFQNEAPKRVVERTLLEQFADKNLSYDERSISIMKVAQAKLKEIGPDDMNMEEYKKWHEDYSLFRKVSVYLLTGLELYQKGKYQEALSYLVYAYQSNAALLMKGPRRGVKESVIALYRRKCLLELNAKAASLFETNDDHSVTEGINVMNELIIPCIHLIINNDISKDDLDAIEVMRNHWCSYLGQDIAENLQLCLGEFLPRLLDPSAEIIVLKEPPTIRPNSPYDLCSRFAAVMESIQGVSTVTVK
An outline of the steps:
as §1

A number with no mark means an inactive call.

Chain of USP24 (Q9UPU5 whole entry): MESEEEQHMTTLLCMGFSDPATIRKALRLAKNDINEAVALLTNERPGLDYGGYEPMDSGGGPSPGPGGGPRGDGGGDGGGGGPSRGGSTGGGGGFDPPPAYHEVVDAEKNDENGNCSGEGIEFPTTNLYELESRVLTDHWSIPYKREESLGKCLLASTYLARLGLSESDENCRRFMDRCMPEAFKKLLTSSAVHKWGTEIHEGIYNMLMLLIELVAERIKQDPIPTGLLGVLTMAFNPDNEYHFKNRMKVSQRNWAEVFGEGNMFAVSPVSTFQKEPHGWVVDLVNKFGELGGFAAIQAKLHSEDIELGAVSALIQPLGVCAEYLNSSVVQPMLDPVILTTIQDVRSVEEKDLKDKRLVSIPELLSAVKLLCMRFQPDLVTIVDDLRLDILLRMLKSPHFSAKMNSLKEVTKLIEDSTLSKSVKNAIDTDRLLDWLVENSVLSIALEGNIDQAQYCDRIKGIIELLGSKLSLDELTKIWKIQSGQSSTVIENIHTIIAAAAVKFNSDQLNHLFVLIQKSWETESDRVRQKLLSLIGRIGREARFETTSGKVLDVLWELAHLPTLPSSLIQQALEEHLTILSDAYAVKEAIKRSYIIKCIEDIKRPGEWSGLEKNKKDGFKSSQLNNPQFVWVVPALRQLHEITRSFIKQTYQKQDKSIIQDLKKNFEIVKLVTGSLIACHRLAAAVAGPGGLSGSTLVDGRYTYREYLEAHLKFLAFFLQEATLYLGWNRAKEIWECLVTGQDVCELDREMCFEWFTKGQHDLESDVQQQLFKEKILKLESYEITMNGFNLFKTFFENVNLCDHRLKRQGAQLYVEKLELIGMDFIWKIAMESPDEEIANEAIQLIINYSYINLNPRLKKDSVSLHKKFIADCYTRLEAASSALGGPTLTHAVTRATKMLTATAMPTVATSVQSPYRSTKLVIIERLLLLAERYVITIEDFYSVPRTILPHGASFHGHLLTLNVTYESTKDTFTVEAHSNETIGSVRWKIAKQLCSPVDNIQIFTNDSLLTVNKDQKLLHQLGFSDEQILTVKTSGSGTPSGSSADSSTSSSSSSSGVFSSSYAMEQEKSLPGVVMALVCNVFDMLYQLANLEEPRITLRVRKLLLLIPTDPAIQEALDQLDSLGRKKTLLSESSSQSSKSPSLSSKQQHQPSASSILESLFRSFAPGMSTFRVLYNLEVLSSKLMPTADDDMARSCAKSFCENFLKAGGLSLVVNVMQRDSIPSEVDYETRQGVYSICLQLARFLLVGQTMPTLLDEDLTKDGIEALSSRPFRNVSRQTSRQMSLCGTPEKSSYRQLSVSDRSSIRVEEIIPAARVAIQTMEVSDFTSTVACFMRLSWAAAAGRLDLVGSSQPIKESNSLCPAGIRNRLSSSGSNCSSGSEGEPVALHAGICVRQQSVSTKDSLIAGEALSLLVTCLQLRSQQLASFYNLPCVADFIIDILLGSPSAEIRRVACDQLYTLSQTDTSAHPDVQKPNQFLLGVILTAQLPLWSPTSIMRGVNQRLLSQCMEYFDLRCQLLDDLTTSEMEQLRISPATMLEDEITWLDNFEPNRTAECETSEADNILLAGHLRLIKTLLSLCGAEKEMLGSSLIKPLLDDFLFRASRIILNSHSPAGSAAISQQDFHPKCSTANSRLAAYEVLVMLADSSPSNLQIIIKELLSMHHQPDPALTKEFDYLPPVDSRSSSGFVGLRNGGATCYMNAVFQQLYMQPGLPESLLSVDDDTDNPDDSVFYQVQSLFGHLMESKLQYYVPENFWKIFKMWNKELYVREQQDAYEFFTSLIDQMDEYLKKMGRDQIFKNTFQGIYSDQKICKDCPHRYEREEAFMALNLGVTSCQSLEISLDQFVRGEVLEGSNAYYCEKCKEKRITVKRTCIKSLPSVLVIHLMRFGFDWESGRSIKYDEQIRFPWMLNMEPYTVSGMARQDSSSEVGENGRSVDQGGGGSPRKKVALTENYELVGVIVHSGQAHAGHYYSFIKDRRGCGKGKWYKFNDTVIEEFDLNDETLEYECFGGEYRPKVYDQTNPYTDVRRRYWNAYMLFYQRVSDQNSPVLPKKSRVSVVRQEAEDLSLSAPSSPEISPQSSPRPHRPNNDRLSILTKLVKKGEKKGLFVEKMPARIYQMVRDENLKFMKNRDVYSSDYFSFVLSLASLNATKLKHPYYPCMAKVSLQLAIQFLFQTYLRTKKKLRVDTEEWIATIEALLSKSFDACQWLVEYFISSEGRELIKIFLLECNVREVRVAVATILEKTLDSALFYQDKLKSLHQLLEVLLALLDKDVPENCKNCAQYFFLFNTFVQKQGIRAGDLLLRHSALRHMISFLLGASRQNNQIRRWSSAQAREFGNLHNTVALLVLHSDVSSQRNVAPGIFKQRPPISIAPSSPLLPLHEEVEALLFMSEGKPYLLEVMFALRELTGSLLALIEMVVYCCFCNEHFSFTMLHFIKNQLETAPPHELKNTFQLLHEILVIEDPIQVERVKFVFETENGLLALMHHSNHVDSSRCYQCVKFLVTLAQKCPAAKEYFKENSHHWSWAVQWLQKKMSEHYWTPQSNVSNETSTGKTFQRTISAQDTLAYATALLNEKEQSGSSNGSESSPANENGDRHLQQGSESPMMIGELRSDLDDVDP

Take `O=C(CCl)N1CCN(C(=O)N2CCCCC2)CC1`: the “log2 ratio of Biotin-Ahx-Ub-VS probe labelling” value in test [1] is -0.943; in test [2] it was -0.465; in test [3], -1.28 (active); in test [4], -1.09 (active); in test [5], -1.23 (active).

(Values after the supplement of paper PMC11732987, “Enantioselective OTUD7B fragment discovery through chemoproteomics screening and high-throughput optimisation” (Communications Chemistry, 2025).)
